Source: PubChem BioAssay (NCATS)
Results filed as inconclusive are left out. Where a call stands in place of a potency, no number is given. Active and inactive are the calls of the source. Calls come from the whole dose curve; as a rule, active = well fitted inhibition curve with a large enough effect; inconclusive = small, poorly fitted or top-dose-only effect; inactive = flat fitted curve, though single readings scatter.

System: MKL-1
Experiment: qHTS assay to identify novel small-molecules to repurpose for Merkel cell carcinoma treatment (AID 1296009); note: nearly all actives have a fitted effect of over 60% in size
Conditions: MCC and control cell lines, CellTiter-Glo viability, 72 h; series mostly up to 46 µM
Summary of the method: (§1)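 After compound transfer in DMSO, plates were kept 72 hr at 37 degree celsius. Luminescent ATP signal from CellTiter-Glo served as viability measure, normalized against DMSO and no-cell controls.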
Potency is the fitted concentration of half-maximal effect.

| Structure (SMILES) | Potency |
| --- | --- |
| CCc1oc2ccccc2c1C(=O)c1cc(Br)c(O)c(Br)c1 | inactive |
| C=C[C@H]1CN2CC[C@H]1C[C@H]2[C@H](O)c1ccnc2ccc(OC)cc12 | inactive |
| CC[C@H](c1ccc(O)cc1)[C@@H](CC)c1ccc(O)cc1 | inactive |
| CCCCC(CC)CN1CN(CC(CC)CCCC)CC(C)(N)C1 (centres undefined) | inactive |
| CO[C@H]1C=CO[C@@]2(C)Oc3c(C)c(O)c4c(O)c(c(/C=N/N5CCN(C)CC5)c(O)c4c3C2=O)NC(=O)/C(C)=C\C=C[C@H](C)[C@H](O)[C@@H](C)[C@@H](O)[C@@H](C)[C@H](OC(C)=O)[C@@H]1C | 21.1 µM (active) |
| Cc1cc(CC(=O)O)c(C)n1-c1ccc(Cl)cc1 | inactive |
| O=C1[C@H](CC[C@H](O)c2ccc(F)cc2)[C@@H](c2ccc(O)cc2)N1c1ccc(F)cc1 | inactive |
| C#C[C@]1(O)CC[C@H]2[C@@H]3[C@H](C)CC4=C(CCC(=O)C4)[C@H]3CC[C@@]21C | inactive |
| CC(C)n1c(/C=C/[C@@H](O)C[C@@H](O)CC(=O)O)c(-c2ccc(F)cc2)c2ccccc21 | 13.3 µM (active) |
| CC(=O)OCC1=C(C(=O)O)N2C(=O)[C@@H](NC(=O)CSc3ccncc3)[C@H]2SC1 | inactive |
| NCCNC(=O)c1ccc(Cl)cn1 | inactive |
| C[C@]12CCC(=O)C=C1C=C[C@@H]1[C@@H]2CC[C@@]2(C)[C@H]1CC[C@@]21CCC(=O)O1 | inactive |
| COc1ccc(CCN(C)CCCN2CCc3cc(OC)c(OC)cc3CC2=O)cc1OC | inactive |
| CC(=O)O[C@]1(C(C)=O)CC[C@H]2[C@@H]3C=C(Cl)C4=CC(=O)CC[C@]4(C)[C@H]3CC[C@@]21C | inactive |
| NC(=O)n1c(O)c(C(=O)c2cccs2)c2cc(Cl)ccc21 | inactive |
| CC(=C(CCOC(=O)C(C)C)SSC(CCOC(=O)C(C)C)=C(C)N(C=O)Cc1cnc(C)nc1N)N(C=O)Cc1cnc(C)nc1N | inactive |
| CCO[C@@H]1O[C@H](C(COCc2ccccc2)OCc2ccccc2)[C@H](OCc2ccccc2)[C@H]1O (some centres undefined) | inactive |
| C=C1c2cccc(O)c2C(O)=C2C(=O)[C@]3(O)C(O)=C(C(N)=O)C(=O)[C@@H](N(C)C)[C@@H]3[C@@H](O)[C@H]12 | inactive |

| Structure (SMILES) | Potency |
| --- | --- |
| CN1CCN(C2=Nc3cc(F)ccc3Cc3ccccc32)CC1 | inactive |
| CC(C)[N+](C)(C)CC(O)COc1cccc2ccccc12 (centres undefined) | inactive |
| O=[N+]([O-])c1ccc(/C=N\O)o1 | 18.8 µM (active) |
| C[N+]1(CC2COC(c3ccccc3)(C3CCCCC3)O2)CCCCC1 (centres undefined) | 10.6 µM (active) |
| CCN(CC)CCOc1ccccc1C(=O)CCc1ccccc1 | inactive |
| CCCCN=C(N)N=C(N)N | inactive |
| Cc1cc2c(OCC(CNC(C)(C)C)OC(=O)c3ccccc3)cccc2[nH]1 (centres undefined) | inactive |
| c1ccc(CC2=NCCN2)cc1 | inactive |
| CN1CCN(C2=Nc3ccccc3Sc3ccc(Cl)cc32)CC1 | inactive |
| CCCCc1cc2ccccc2c(OCCN(C)C)n1 | inactive |
| Cc1ccc(O)c([C@H](CCN(C(C)C)C(C)C)c2ccccc2)c1 | inactive |
| C#C[C@]1(O)CC[C@H]2[C@@H]3CCc4cc(OC)ccc4[C@H]3CC[C@@]21C | inactive |
| O=C(CCN1CCN2CCCC2C1)N1c2ccccc2Sc2ccc(Cl)cc21 (centres undefined) | inactive |
| CC(C)(Cc1c[nH]c2ccccc12)NCC(O)COc1ccccc1C#N (centres undefined) | inactive |
| COc1cc(O)c(C(=O)c2ccccc2)cc1S(=O)(=O)O | inactive |
| CCC(CC)(CC(=O)Nc1cccc(/C=C/c2nc(C3CCC3)cs2)c1)C(=O)O | inactive |
| OC[C@H]1O[C@@H](Oc2ccc(O)cc2)[C@H](O)[C@@H](O)[C@@H]1O | inactive |
| O=C(Nc1ccccc1)OCC(CN1CCCCC1)OC(=O)Nc1ccccc1 (centres undefined) | inactive |

System: MKL-2
Experiment: as above
Conditions: MCC and control cell lines, CellTiter-Glo viability, 72 h; series mostly up to 46 µM
Summary of the method: as §1

| Structure (SMILES) | Potency |
| --- | --- |
| CCc1oc2ccccc2c1C(=O)c1cc(Br)c(O)c(Br)c1 | inactive |
| C=C[C@H]1CN2CC[C@H]1C[C@H]2[C@H](O)c1ccnc2ccc(OC)cc12 | inactive |
| O=C1[C@H](CC[C@H](O)c2ccc(F)cc2)[C@@H](c2ccc(O)cc2)N1c1ccc(F)cc1 | inactive |
| C[C@]12CCC(=O)C=C1C=C[C@@H]1[C@@H]2CC[C@@]2(C)[C@H]1CC[C@@]21CCC(=O)O1 | inactive |
| COc1ccc(CCN(C)CCCN2CCc3cc(OC)c(OC)cc3CC2=O)cc1OC | inactive |
| NC(=O)n1c(O)c(C(=O)c2cccs2)c2cc(Cl)ccc21 | inactive |
| CN1CCN(C2=Nc3cc(F)ccc3Cc3ccccc32)CC1 | inactive |
| CC(C)[N+](C)(C)CC(O)COc1cccc2ccccc12 (centres undefined) | inactive |
| C[N+]1(CC2COC(c3ccccc3)(C3CCCCC3)O2)CCCCC1 (centres undefined) | 5.96 µM (active) |
| CCN(CC)CCOc1ccccc1C(=O)CCc1ccccc1 | inactive |
| CCCCN=C(N)N=C(N)N | inactive |
| Cc1cc2c(OCC(CNC(C)(C)C)OC(=O)c3ccccc3)cccc2[nH]1 (centres undefined) | inactive |
| CN1CCN(C2=Nc3ccccc3Sc3ccc(Cl)cc32)CC1 | inactive |
| Cc1ccc(O)c([C@H](CCN(C(C)C)C(C)C)c2ccccc2)c1 | inactive |
| CC(C)(Cc1c[nH]c2ccccc12)NCC(O)COc1ccccc1C#N (centres undefined) | inactive |
| COc1cc(O)c(C(=O)c2ccccc2)cc1S(=O)(=O)O | inactive |
| OC[C@H]1O[C@@H](Oc2ccc(O)cc2)[C@H](O)[C@@H](O)[C@@H]1O | inactive |
| O=C(Nc1ccccc1)OCC(CN1CCCCC1)OC(=O)Nc1ccccc1 (centres undefined) | inactive |
